TrxR1 substrate = is turned over as a substrate by rat TrxR1; O89049; purified TrxR1 substrate turnover, NADPH consumption readout; Potency, µM (titrated, usually from 114 µM); 390,000 compounds, 0.01% hits; also: nearly all actives have a fitted effect of over 50% in size
Target sequence (O89049 whole entry, looked up): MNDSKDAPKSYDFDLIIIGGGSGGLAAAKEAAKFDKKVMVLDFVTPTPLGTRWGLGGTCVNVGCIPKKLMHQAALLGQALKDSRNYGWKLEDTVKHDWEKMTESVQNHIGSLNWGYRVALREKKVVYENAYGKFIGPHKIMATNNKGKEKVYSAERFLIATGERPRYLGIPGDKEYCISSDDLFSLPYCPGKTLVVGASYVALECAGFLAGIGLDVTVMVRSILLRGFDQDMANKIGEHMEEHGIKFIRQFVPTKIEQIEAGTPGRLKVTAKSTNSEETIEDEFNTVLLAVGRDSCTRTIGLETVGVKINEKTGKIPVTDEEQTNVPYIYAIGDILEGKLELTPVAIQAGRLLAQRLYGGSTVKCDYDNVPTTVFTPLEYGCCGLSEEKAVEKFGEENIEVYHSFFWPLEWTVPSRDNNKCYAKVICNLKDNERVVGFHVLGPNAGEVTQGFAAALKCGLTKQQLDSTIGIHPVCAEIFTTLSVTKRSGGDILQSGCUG
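Rat TrxR1, dispensed at 90 nM, was prereduced with 400 uM NADPH (final) for 5 min at ~22 deg C, then incubated with compound 15 min before 400 uM selenite. A first-read NADPH fluorescence drop versus no-compound background flagged substrates.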
rTrxR1 inhibitor = rat TrxR1 inhibition; 390,000 compounds, 1% hits; O89049; recombinant rTrxR1, NADPH fluorescence consumption, selenite substrate; Potency, µM (titrated, usually from 114 µM), actives largely listed as inhibitors; also: nearly all actives have a fitted effect of over 65% in size
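Rat TrxR1 (90 nM in the dispensed reagent) was pre-reduced with 400 uM NADPH for 5 min at room temperature, then incubated with compound for 15 min. After 400 uM selenite was added, NADPH fluorescence (Ex 340/Em 450 nm) was followed for 8 min.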
VDR inh = vitamin D3 receptor (human) inhibition. P11473. VDR-SRC2-3 peptide fluorescence polarization, 2 h. Potency, µM, most hits filed as inhibitors. 400,000 compounds, 0.93% hits. AID 504847
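The screen uses fluorescence polarization to detect compounds that interfere with recruitment of the SRC2-3 coactivator peptide to VDR; plates are read after 2 h at room temperature.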
Vif-A3F inh = blocks the Vif interaction with APOBEC3F; HeLa A3F-eYFP + Vif (tagged APOBEC3F with the HIV-1 protein that degrades it), YFP fluorescence increase; 390,000 compounds, 0.2% hits; Potency, µM (titrated, usually from 46.1 µM); also: nearly all actives have a fitted effect of over 65% in size
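HeLa cells stably expressing Vif plus C-terminally eYFP-tagged A3F were seeded, incubated overnight at 37 deg C, dosed with compound, incubated overnight again at 37 deg C. Yellow fluorescence (Ex 488/Em 500-530) reported blocked Vif-mediated A3F-eYFP degradation.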
Vif-APOBEC3G blk = blocks the Vif interaction with human APOBEC3G. Q9HC16. HeLa A3G-eYFP + Vif (tagged APOBEC3G with the HIV-1 protein that degrades it), YFP fluorescence, overnight. Potency, µM (titrated, usually from 46.1 µM), most hits filed as inhibitors. 410,000 compounds, 0.076% hits; also: nearly all actives have a fitted effect of over 60% in size
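Read-out is eYFP fluorescence (Ex 488/Em 500-530) from Vif-expressing HeLa A3G-eYFP cells; more signal means A3G escaped Vif-mediated degradation. Cells plated overnight, compound pinned in, incubated overnight at 37 deg C.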
Of the large screens only hits and unclear results are named; the others gave an inactive call; ! = repeats disagree. Only some compounds are listed: those with a hit (about 1.8% of all), similar ones and a draw of the others. Calls follow the shape of the dose curve; as a rule, active = well fitted curve in the direction sought with a large enough effect; inconclusive = small, poorly fitted or top-dose-only effect, or another doubt; inactive = no such curve, though single readings can be large; an effect the other way counts as inactive or inconclusive.

CN1C(=O)/C(=C\c2cccc(OCc3ccccc3)c2)SC1=S	none
O=C(/C=C/C#Cc1cccc(NS(=O)(=O)c2ccccc2)c1)NO	none (no result: TrxR1 substrate, rTrxR1 inhibitor, Vif-A3F inh, Vif-APOBEC3G blk)
NS(=O)(=O)c1cccc2c1c([N+](=O)[O-])cc1nc(O)c(O)nc12	VDR inh 40µM!
CCOc1ccc(/C=C(\C#N)C(=O)Nc2sc3c(c2C(=O)OC)C(C(=O)OC)CC3)cc1OC (centres undefined)	VDR inh 20µM
CCOC(=O)C1Nc2ccc(C(F)(F)F)cc2C2c3ccccc3CC12 (centres undefined)	VDR inh 50.1µM
C/C(=C(/CCO)SS/C(CCO)=C(\C)N(C=O)Cc1cnc(C)nc1N)N(C=O)Cc1cnc(C)nc1N	VDR inh 32µM (no result: TrxR1 substrate, rTrxR1 inhibitor, Vif-A3F inh, Vif-APOBEC3G blk)
C=NCc1cc2c(OC[C@@H](O)CNC(C)(C)C)cccc2[nH]1	none (no result: TrxR1 substrate, rTrxR1 inhibitor, Vif-A3F inh, Vif-APOBEC3G blk)
C=CCOC(=O)NC(c1ccc(F)c(F)c1)S(=O)(=O)c1ccc(Cl)cc1 (centres undefined)	none (no result: TrxR1 substrate, rTrxR1 inhibitor, Vif-A3F inh, Vif-APOBEC3G blk)
Cc1nc2c(C#N)c[nH]n2c(=O)c1CCO	VDR inh 28µM
CCN(c1ccc(C)cc1)S(=O)(=O)c1nnc(NC(=O)c2ccco2)s1	rTrxR1 inhibitor 56µM
COc1cc(CNc2ccc(N3CCCC3)cc2)ccc1OCc1ccccc1F	rTrxR1 inhibitor 10µM, VDR inh 79µM
COc1cccc2cc(C(=O)C3=C(O)C(=O)N(Cc4ccco4)C3c3cccnc3)oc12 (centres undefined)	rTrxR1 inhibitor inconclusive, VDR inh inconclusive
CC(Nc1oc(-c2ccc(COc3ccccc3)o2)nc1C#N)c1ccccc1 (centres undefined)	Vif-A3F inh 10µM
O=C1[C@@H]2C(c3cccnc3)=NO[C@@H]2C(=O)N1c1ccc(Br)cc1	rTrxR1 inhibitor 28µM
CCOCCCn1c(=N)c(C(N)=S)cc2c(=O)n3cccc(C)c3nc21	VDR inh 79µM
CC(=O)Nc1sc2c(c1-c1nc3ccccc3s1)CCN(C(C)C)C2	Vif-A3F inh 11µM, Vif-APOBEC3G blk 11µM
[N-]=C=C1C(=O)NC(=O)C([n+]2ccc(-c3ccncc3)cc2)C1c1ccccc1C(F)(F)F (centres undefined)	VDR inh 28µM
CCOc1ccc(NC(=O)Cn2c(=O)n(Cc3ccc(C(=O)NCc4ccc(C)cc4)cc3)c(=O)c3ccccc32)cc1	Vif-A3F inh 10µM
O=C(NCc1ccco1)c1ccccc1-c1ccccc1	none
Cc1ccccc1C(=O)NC(=S)Nc1ccc(N2CCOCC2)cc1	rTrxR1 inhibitor 56µM
Cc1nccn1-c1c([N+](=O)[O-])c(=O)n(C)c2ccccc12	none
O=C1C2CC=CCC2C(=O)N1Cc1ccccc1 (centres undefined)	none
O=C(CCl)N1N=C(c2cccs2)CC1c1ccco1 (centres undefined)	rTrxR1 inhibitor 14.1µM, Vif-APOBEC3G blk inconclusive
CCOC(=O)NNc1ccc2nonc2c1[N+](=O)[O-]	rTrxR1 inhibitor inconclusive, VDR inh 35.5µM
Brc1ccc(-c2nn3c(-c4ccco4)nnc3s2)o1	rTrxR1 inhibitor 28.2µM
Cn1ccc(=S)c2ccccc21	rTrxR1 inhibitor 22.4µM
CCc1ccc(NC(=O)c2nc(SCc3ccccc3F)ncc2Cl)cc1	none (no result: VDR inh, Vif-A3F inh)
CCC(c1nnnn1C(C)(C)CC)N(CCCN1CCOCC1)Cc1cc2cccc(C)c2[nH]c1=O (centres undefined)	rTrxR1 inhibitor 35µM
Cc1cc(=O)oc2cc(OC(=O)c3nn(C(C)C)c(=O)c4ccccc34)ccc12	rTrxR1 inhibitor 25.1µM
CCOC(=O)/C=C/C(=O)OCC(=O)Nc1ccc(OC)c(Cl)c1	rTrxR1 inhibitor 15.8µM, VDR inh 79.4µM, Vif-APOBEC3G blk inconclusive
C(=Nc1cccnc1)c1ccc2ccccc2n1	none (no result: VDR inh, Vif-A3F inh)
NS(=O)(=O)c1cccc2c1c([N+](=O)[O-])cc1[nH]c(=O)c(=O)[nH]c12	none (no result: TrxR1 substrate, rTrxR1 inhibitor, Vif-A3F inh, Vif-APOBEC3G blk)
CC(=O)c1ccc(Nc2c([N+](=O)[O-])ccc3nonc23)cc1	none
Cc1csc(NCC(=O)c2c(C)[nH]c3ccccc23)n1	none (no result: VDR inh, Vif-A3F inh)
COc1ccc(C2Nc3ccccc3C(=O)N2Cc2ccccc2)cc1COc1ccc([N+](=O)[O-])c(C)c1 (centres undefined)	none (no result: Vif-A3F inh)
CCN(CC)c1ccc(SS(=O)(=O)O)cc1	VDR inh 79.4µM
COc1cc(CNc2ccc(N3CCCC3)cc2)ccc1OCc1ccccc1	rTrxR1 inhibitor inconclusive, VDR inh 35µM
O=C(NC1CCCCC1)c1cccc2c1C(=O)c1ccc(N3CCCC3)cc1S2(=O)=O	none
CN(Cc1ccco1)S(=O)(=O)c1nnc(NC(=O)c2cccc(Cl)c2)s1	rTrxR1 inhibitor 25µM!, VDR inh inconclusive
CCCN1CNc2c(c(=O)[nH]c(=S)n2CCc2cc(OC)ccc2OC)C1	none (no result: Vif-A3F inh, Vif-APOBEC3G blk)
C(=Cc1cnnc2ccccc12)c1ccccc1	none
O=c1[nH]cnc(O)c1C1C=CC=CC=C1	VDR inh 39.8µM
N#C/C(=C\c1cccnc1)C(=O)Nc1ccccc1	VDR inh inconclusive
CC(C)CN(CC(C)C)c1ccc(/C=C/c2nc3ccccc3s2)cc1	none (no result: VDR inh, Vif-A3F inh)
CCOC(=O)/C=C/C(=O)OCC(=O)NCc1ccccc1	rTrxR1 inhibitor 25.1µM
COC(=O)c1c(NC(=O)/C(C#N)=C/c2ccccc2)sc2c1CCC2	VDR inh inconclusive
CCOC(=O)/C=C/C(=O)OCC(=O)Nc1ccc(Cl)cc1Cl	rTrxR1 inhibitor inconclusive, VDR inh inconclusive
N#C/C(=C\c1ccc(O)c(O)c1)C(=O)Nc1ccccc1	TrxR1 substrate inconclusive, rTrxR1 inhibitor inconclusive, VDR inh 12.6µM!
CC(C)c1c(O)c(-c2cc3c(c(C(C)C)c2O)CCC2C(C)(C)CCC[C@@]32C)cc2c1CCC1C(C)(C)CCC[C@@]21C (some centres undefined)	none (no result: TrxR1 substrate, rTrxR1 inhibitor, Vif-A3F inh, Vif-APOBEC3G blk)
Clc1ccc(-c2nnc(-c3ccco3)nc2N2CCCCC2)cc1	rTrxR1 inhibitor 6.3µM
O=C(CCN1CCCCC1)c1cccc(Cl)c1	rTrxR1 inhibitor 0.35µM, VDR inh inconclusive, Vif-A3F inh inconclusive
Nc1ccc(/C=C/c2cc(Cl)nc3ccccc23)cc1	Vif-APOBEC3G blk inconclusive (no result: VDR inh, Vif-A3F inh)
CCc1cc(=O)oc2cc(OC(=O)c3ccco3)ccc12	none
CCCN1CNc2c(c(=O)[nH]c(=S)n2CCc2ccc(OC)cc2OC)C1	none (no result: Vif-A3F inh, Vif-APOBEC3G blk)
CCCN1C(C(=O)c2ccccc2)=C(OC(=O)COc2ccccc2)c2ccccc2S1(=O)=O	rTrxR1 inhibitor inconclusive
O=c1[nH]c(/C=C/c2ccc(Br)cc2)nc2ccccc12	none
O=C(NC1CC1)c1cccc2c1C(=O)c1ccc(N3CCC(Cc4ccccc4)CC3)cc1S2(=O)=O	Vif-A3F inh 22µM, Vif-APOBEC3G blk inconclusive
CCCCn1c(NC(=O)c2ccccc2)c(C#N)c2nc3ccccc3nc21	VDR inh inconclusive, Vif-A3F inh inconclusive, Vif-APOBEC3G blk inconclusive
